# Assay results as given in ChEMBL document CHEMBL3433997, “St. Jude Leishmania screening dataset” (2016).
# What was measured:
# Assay type in all cases: functional
# [1] = target: Solute carrier family 2, facilitated glucose transporter member 1 (Homo sapiens) (UniProt P11166); test: ST_JUDE_LEISH: Cytotoxicity at 2uM final concentration against transgenic Leishmania Mexicana promastigotes LmGLUT1 that are glucose transport deficient and complemented with the human glucose transporter GLUT1. Activity is measured by DNA content using SYBR green in vitro
# [2] = target: Hexose transporter 1 (Plasmodium falciparum) (UniProt O97467); test: ST_JUDE_LEISH: Cytotoxicity at 2uM final concentration against transgenic Leishmania Mexicana promastigotes LmPfHT that are glucose transport deficient and complemented with the Plasmodium falciparum hexose transporter. Activity is measured by DNA content using SYBR green in vitro
# [3] = target: Glucose transporter (Leishmania mexicana) (UniProt O61059); test: ST_JUDE_LEISH: Cytotoxicity at 2uM final concentration against transgenic Leishmania Mexicana promastigotes LmGT2 that are glucose transport deficient and complemented with the L. Mexicana glucose transporter 2. Activity is measured by DNA content using SYBR green in vitro
# Solute carrier family 2, facilitated glucose transporter member 1 (Homo sapiens), sequence (P11166 whole entry): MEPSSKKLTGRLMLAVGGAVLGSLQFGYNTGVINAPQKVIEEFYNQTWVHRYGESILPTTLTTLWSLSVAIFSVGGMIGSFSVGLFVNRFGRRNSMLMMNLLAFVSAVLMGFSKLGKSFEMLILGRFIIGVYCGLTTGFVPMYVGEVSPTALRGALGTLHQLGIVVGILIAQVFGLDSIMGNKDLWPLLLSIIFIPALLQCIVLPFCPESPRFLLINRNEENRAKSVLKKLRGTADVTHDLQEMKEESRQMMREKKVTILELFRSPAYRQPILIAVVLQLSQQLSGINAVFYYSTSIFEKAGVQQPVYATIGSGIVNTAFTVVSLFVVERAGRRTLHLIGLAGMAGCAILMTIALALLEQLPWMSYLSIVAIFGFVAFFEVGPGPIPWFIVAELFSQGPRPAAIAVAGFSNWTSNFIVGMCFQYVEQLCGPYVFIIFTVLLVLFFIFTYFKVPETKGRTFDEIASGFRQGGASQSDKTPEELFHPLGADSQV
structure (smiles),measurement,setting,value
OCC1CCN(Cc2ccc(-c3cccc(-c4nc5ccccc5[nH]4)c3)cc2)CC1,inhibition,[1],1.15%
same,inhibition,[2],1.08%
same,inhibition,[3],3.83%
COc1ccc(-c2ccc(NC(=O)c3cccc(Cl)c3)c(F)c2)cc1CNC(C)C,inhibition,[1],9.29%
same,inhibition,[2],7.16%
same,inhibition,[3],4.55%
NC(=O)COc1c(C2CCN(CCN3CCC(CNC(=O)c4ccc(-c5ccc(C(F)(F)F)cc5)cc4)CC3)CC2)ccc2c1CCCC2,inhibition,[1],4.85%
same,inhibition,[2],4.29%
same,inhibition,[3],3.32%
C(=NNc1nc2ccccc2[nH]1)c1ccccc1OCc1ccccc1,inhibition,[1],4.25%
same,inhibition,[2],6.99%
same,inhibition,[3],3.06%
COc1ccc2nccc([C@@H](O)CN3CCC(NCc4ccc5nc[nH]c(=O)c5c4)CC3)c2c1,inhibition,[1],1.63%
same,inhibition,[2],-1.56%
same,inhibition,[3],-1.45%
O=C(Nc1cccc(-c2nc3ccccc3[nH]2)c1)c1cccc(NC(=O)c2ccco2)c1,inhibition,[1],2.33%
same,inhibition,[2],2.09%
same,inhibition,[3],0.63%
Cc1cc(O)nc(NC#N)n1,inhibition,[1],2.54%
same,inhibition,[2],3.15%
same,inhibition,[3],2.82%
CC(=O)Nc1ccc(NC(=O)c2cc(-c3cc(Cl)ccc3O)n[nH]2)cc1,inhibition,[1],-0.41%
same,inhibition,[2],-0.51%
same,inhibition,[3],2.29%
CCN(CC)CCCOc1ccc(Nc2nccc(-c3c(-c4cccc(NC(=O)c5c(F)cccc5F)c4)nn4ccccc34)n2)cc1F,inhibition,[1],58%
same,inhibition,[2],56.7%
same,inhibition,[3],10.5%
O=C(Nc1cccc(-c2csc(-c3nc4ccccc4[nH]3)c2)c1)c1cccnc1,inhibition,[1],1.57%
same,inhibition,[2],4.05%
same,inhibition,[3],-0.53%
Cc1cc(C)c2oc(-c3cccc(NC(=O)c4ccc([N+](=O)[O-])o4)c3C)nc2c1,inhibition,[1],11.4%
same,inhibition,[2],10.4%
same,inhibition,[3],1.45%
O=C(Cc1cccc2ccccc12)NC1CCN(c2ccnc3cc(Cl)ccc23)C1 (stereo unspecified),inhibition,[1],-2.29%
same,inhibition,[2],-1.67%
same,inhibition,[3],-0.88%
